Screening results: PubChem BioAssay, National Center for Advancing Translational Sciences (NCATS)
FMDV inh: High Throughput Screening for Foot and Mouth Disease Virus Antivirals. FMDV antiviral cell-based qHTS. Potency, µM (doses to about 57.9 µM), most hits filed as inhibitors. hit rate 1.2% among 410,000. AID 1159524, 2015; calls by dose curve; tested in HEK293T cells; further: read-out not given here; nearly all actives have a fitted effect of over 45% in size
Cycloheximide cs: Cycloheximide Counterscreen for Small Molecule Inhibitors of Shiga Toxin; cell reporter, cycloheximide protein synthesis inhibition counterscreen; max response, %; hit rate 12% among 300,000; in the data active means max response mostly above about 13%, no sharp cut-off; inactive means mostly below about 14%; further: read at 38.3 µM for the half of the compounds with a filed dose
Shiga toxin inh: A qHTS for Small Molecule Inhibitors of Shiga Toxin; hit rate 9.2% among 290,000; AID 2315, 2010; inhibition, % at 38.7 µM; Vero cells, Shiga toxin protein synthesis inhibition reporter; in the data active means inhibition mostly above about 28%, no sharp cut-off; inactive means mostly below about 43%
Sm TGR inh: qHTS Assay for the Inhibitors of Schistosoma Mansoni Peroxiredoxins | purified TGR, DTNB reduction, TNB absorbance 405 nm | Potency, µM (titrated, usually from 114 µM), usual class: inhibitors | hit rate 3% among 360,000; active means well fitted inhibition curve with a large enough effect; inconclusive means small, poorly fitted or top-dose-only effect; inactive means no such curve, though single readings can be large or run the other way; further: nearly all actives have a fitted effect of over 60% in size
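TGR 20 nM + NADPH 100 uM (dispensed conc.), cpd preinc 15 min RT; start with NADPH (500 uM addition) then DTNB (15 mM addition). Kinetic TNB absorbance, 405 nm filter. Four-parameter Hill fit across titration.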
A number is an active result. Shown are actives, neighbours in structure and some others; about 12% of the full set was active somewhere.

For O=C(Nc1ccc2c(c1)OCCO2)N1CCOCC1 the results were FMDV inh inactive, Cycloheximide cs inactive, Shiga toxin inh inactive and Sm TGR inh inactive.
CCOc1ccccc1CNC(=O)c1ccc(Cn2c(=O)c3cccn3c3cccnc32)cc1 was read as FMDV inh inactive and Sm TGR inh inactive.
Screening O=c1oc2ccc(Br)cc2cc1-c1csc(-c2ccccc2)n1 returned FMDV inh inactive and Sm TGR inh inactive.
O=C(CN1CCCN(Cc2ccc(F)cc2)S1(=O)=O)NCc1ccccc1Cl was read as FMDV inh inactive and Sm TGR inh inactive.
Screening COC(=O)/C(=C\c1cc(OC)c(OC)c(OC)c1)c1nc2ccccc2[nH]1 returned FMDV inh 15.8µM, Cycloheximide cs 21.6, Shiga toxin inh inactive and Sm TGR inh inactive.
`Cc1ccc(C)c(Cn2c(=O)n(CCCC(=O)NCc3ccc4c(c3)OCO4)c(=O)c3sccc32)c1` gave FMDV inh inactive and Sm TGR inh inactive.
CCC(C)n1c(O)c(C(c2ccccn2)c2c(O)n(C(C)CC)c(=S)[nH]c2=O)c(=O)[nH]c1=S (configuration not stated) was read as Cycloheximide cs inactive, Shiga toxin inh inactive and Sm TGR inh inconclusive.
`COC(=O)c1ccccc1C(=O)N1CCCC(CNC(=O)c2ccc(F)cc2)C1` (configuration not stated) gave FMDV inh inactive, Cycloheximide cs 11.5, Shiga toxin inh inactive and Sm TGR inh inactive.
Screening CCCOc1ccc(C(O)(CCC)CCN2CCCCC2)cc1 (configuration not stated) returned FMDV inh inactive, Cycloheximide cs inactive, Shiga toxin inh inactive and Sm TGR inh 31.6µM.
For Cc1ccc(CNC(=O)CSc2c3c(nc4cc(Cl)ccc24)CCCC3)o1 the results were FMDV inh 28.2µM, Cycloheximide cs inactive, Shiga toxin inh inactive and Sm TGR inh 8.91µM.
Screening Cc1cccc(OCCSc2nc3ccc(NC(=O)c4cccs4)cc3s2)c1 returned FMDV inh inconclusive and Sm TGR inh inactive.
Cc1c(Cl)cccc1NS(=O)(=O)c1ccc(-c2cnc(C3CC3)o2)cc1 was read as FMDV inh inactive and Sm TGR inh inactive.
COc1ccc(S(=O)(=O)n2nc(-c3ccco3)nc2NCc2ccc(C(C)C)cc2)cc1 was read as FMDV inh inactive and Sm TGR inh inactive.
Screening COc1ccc(-c2cc(C(=O)Nc3c(Cl)cccc3Cl)no2)cc1OC returned FMDV inh inactive and Sm TGR inh inactive.
Screening O=C(NCc1cccs1)c1cc(-c2ccc(O)cc2)on1 returned FMDV inh inactive, Cycloheximide cs 42.6, Shiga toxin inh 85.6 and Sm TGR inh inactive.
`Cc1ccc(CNC(=O)c2cc(Sc3ccc(F)cc3F)nc3ccccc23)cc1` gave FMDV inh inactive and Sm TGR inh inactive.
`N#CC(=C1CCCC1)c1nc(-c2ccccc2O)cs1` gave FMDV inh inactive, Cycloheximide cs 53.9, Shiga toxin inh 105.5 and Sm TGR inh 25.1µM.
O=c1oc2ccccc2cc1-c1csc(NN=C2CCCC2)n1 was read as FMDV inh inactive, Cycloheximide cs 14, Shiga toxin inh inactive and Sm TGR inh inactive.
O=C(O)c1ccccc1N/N=C/c1c(Sc2nnnn2-c2ccccc2)nc2ccccn2c1=O was read as FMDV inh inactive, Cycloheximide cs inactive, Shiga toxin inh inactive and Sm TGR inh 40µM.
`OC1CCCN(CC(O)COc2ccc(-c3ccccc3)cc2)C1` (configuration not stated) gave FMDV inh inactive, Cycloheximide cs 23.1, Shiga toxin inh 53.9 and Sm TGR inh inactive.
O=C(CSCc1c(F)cccc1Cl)NCc1ccco1 was read as Cycloheximide cs 26, Shiga toxin inh inactive and Sm TGR inh inactive.
For Cc1nc2c([nH]c3ccccc32)c(=O)n1N the results were FMDV inh inactive, Cycloheximide cs 28, Shiga toxin inh inactive and Sm TGR inh inactive.
For Cc1ccc(S(=O)(=O)/C(C#N)=C/c2c[nH]c3ccccc23)cc1 the results were FMDV inh inactive, Cycloheximide cs inactive, Shiga toxin inh inactive and Sm TGR inh inactive.
`CC(=O)/C(N=Nc1ccc(SC(F)F)cc1)=C(\C)O` gave FMDV inh inactive, Cycloheximide cs 44, Shiga toxin inh 59 and Sm TGR inh inactive.
Screening O=C(Nc1nc2ccccc2[nH]1)NC1CCCCC1 returned FMDV inh inactive, Cycloheximide cs 46, Shiga toxin inh 81 and Sm TGR inh inactive.
Screening C[C@H](NC(=O)OC(C)(C)C)c1nnc(SCc2c(F)cccc2Cl)o1 returned FMDV inh inactive and Sm TGR inh inactive.
Screening CCOC(=O)c1ccccc1NC(=O)c1sc2ncn(Cc3cccc(F)c3)c(=O)c2c1C returned FMDV inh inactive and Sm TGR inh inactive.
Screening Cc1ccc(S(=O)(=O)CCC(=O)Nc2ccccc2Cl)cc1 returned FMDV inh inactive, Cycloheximide cs inactive, Shiga toxin inh inactive and Sm TGR inh inactive.
